Data on 38 compounds can be found in PubChem BioAssay (NCI).

Compounds without any hit were thinned out: in the full panel of roughly 79,000, 15% have a hit. Values without a mark were called inactive. Active and inactive are the calls of the source. Cut-off read from the data, not from the text of the source: active = growth inhibition above about 70%; inactive = the rest.

The nature of experiment [1]: NCI Yeast Anticancer Drug Screen. Data for the rad50 strain (AID 155).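 Note: 0% = growth of vehicle-only cultures of the same strain.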 Conditions: S. cerevisiae rad50 strain growth inhibition; at 50.0 µM; hits give high values. In outline:
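DNA repair mutant yeast, compound exposure, growth read-out; inhibition is taken relative to vehicle.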

The nature of experiment [2]: NCI Yeast Anticancer Drug Screen. Data for the mec2-1 strain (AID 157). To be noted: S. cerevisiae mec2-1 strain, at 50.0 µM, hits give high values. In outline: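 Vehicle-treated cultures served as reference for growth inhibition of compound-exposed mec2-1 yeast.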
Experiment [3] can be described thus: NCI Yeast Anticancer Drug Screen. Data for the sgs1 mgt1 strain (AID 161).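 Note: 0% = growth of cultures given vehicle only.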 Conditions: S. cerevisiae sgs1 mgt1 strain, at 50.0 µM, hits give high values. The procedure, abridged:
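Read-out: growth inhibition vs vehicle controls. Cells: mutant yeast strain deficient in DNA damage repair.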

The nature of experiment [4]: NCI Yeast Anticancer Drug Screen. Data for the cln2 rad14 strain (AID 165).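 Note: 0% = growth equal to vehicle treated cultures.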 To be noted: S. cerevisiae cln2 rad14 strain, at 50.0 µM, hits give high values. In outline: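 Each compound was tested on cln2 rad14 yeast. Inhibition of growth was calculated against vehicle-exposed controls.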
A short description of experiment [5]: NCI Yeast Anticancer Drug Screen. Data for the bub3 strain (AID 167). Conditions: S. cerevisiae bub3 mutant strain, at 50.0 µM, hits give high values. In outline:
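In this screen, a yeast mutant lacking normal mitotic checkpoint function is challenged with compound. Relative growth versus vehicle gives the inhibition value.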

Experiment [6] in a line: NCI Yeast Anticancer Drug Screen. Data for the mlh1 rad18 strain (AID 175). To be noted: S. cerevisiae mlh1 rad18 strain growth inhibition; at 50.0 µM; hits give high values. The procedure, abridged:
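Vehicle-treated cultures served as the reference for growth inhibition in a yeast strain carrying DNA damage repair alterations exposed to each compound.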

`c1ccc2oc(N3CCN(c4nc5ccccc5o4)CC3)nc2c1`: the growth inhibition in experiment [1] was 4.45%; in experiment [2], -0.2%; in experiment [3], -9.1%; in experiment [4], 5.85%; in experiment [5] it was 12%; in experiment [6], -12.2%.
As for `CCNc1nc2c(N)ncnc2n1C1OC(CO)C(O)C1O` (stereo not drawn), the growth inhibition in experiment [1] was 12.8%; in experiment [2] it was -8.4%; in experiment [3], 6.45%; in experiment [4], -3.35%; in experiment [5] it was -0.1%; in experiment [6], -6.6%.
Turning to `[N-]=[N+]=Nc1cc(-c2ccccc2)nc2cc3c(cc12)OCO3`, the growth inhibition in experiment [1] was -2.9%; in experiment [2], -7.95%; in experiment [3] it was -19.8%; in experiment [4], -16.4%; in experiment [5], -34.2%; in experiment [6], -7.2%.
On to `c1ccc2c(c1)CSc1ccccc1-2`, for which the growth inhibition is 9.8% in experiment [1]; -8.9% in experiment [2]; -6.4% in experiment [3]; -12.2% in experiment [4]; 7% in experiment [5]; -3.65% in experiment [6].
For `Nc1nn(CC(O)CO)c(=O)s1` (stereo not drawn), the growth inhibition was 4.85% in experiment [1]; 15.7% in experiment [2]; 2.4% in experiment [3]; 11.8% in experiment [4]; 8.1% in experiment [5]; 8% in experiment [6].
For the compound `[N-]=[N+]=NS(=O)(=O)CCc1ccc(Cl)cc1`, the growth inhibition in experiment [1] is 4.55%; in experiment [2], -3.95%; in experiment [3], -12.4%; in experiment [4], -55%; in experiment [5], -17.9%; in experiment [6], 4.85%.
As to `CC(C)(C)c1ccc(OCCCCl)c(CCl)c1`, the growth inhibition is 23.4% in experiment [1]; 2.75% in experiment [2]; 10.1% in experiment [3]; 7.65% in experiment [4]; 52% in experiment [5]; 12.6% in experiment [6].
Regarding `O=[N+]([O-])c1cc(F)cc(F)c1Nc1ccccc1`, the growth inhibition in experiment [1] is 2.85%; in experiment [2], -11.4%; in experiment [3], 2.2%; in experiment [4], 3.1%; in experiment [5], 0.5%; in experiment [6], 17.6%.
In the case of `CC1(C(=O)O)CCCC1C(=O)O` (stereo not drawn), the growth inhibition is 12.5% in experiment [1]; 6.8% in experiment [2]; 1.75% in experiment [3]; -8.05% in experiment [4]; -1.25% in experiment [5]; 12.1% in experiment [6].
Consider `Cc1cc(N)ccc1C(=O)O`, for which the growth inhibition in experiment [1] is 1.7%; in experiment [2] it was -7.65%; in experiment [3], -0.65%; in experiment [4], 4.15%; in experiment [5], 5.2%; in experiment [6] it was 2.45%.
Regarding `CCOC(=O)C1=CC2CCOC2O1` (stereo not drawn), the growth inhibition in experiment [1] was -19.8%; in experiment [2], -14.8%; in experiment [3], 5.85%; in experiment [4] it was -28.7%; in experiment [5] it was -9.5%; in experiment [6], 5.5%.
Turning to `CC(Br)C(=O)NCC(=O)NCC(=O)O` (stereo not drawn), the growth inhibition in experiment [1] is 31.9%; in experiment [2] it was -14.9%; in experiment [3], -4.2%; in experiment [4] it was 16.4%; in experiment [5], 16.9%; in experiment [6], -4.75%.
For the compound `CC1COCC(C)N1CC(OCc1ccccc1)c1ccccc1` (stereo not drawn), the growth inhibition is -5.7% in experiment [1]; -2.2% in experiment [2]; -15.4% in experiment [3]; -52.2% in experiment [4]; -7.9% in experiment [5]; -15.5% in experiment [6].
On to `COc1ccc(/C=C/C(=O)c2sc(NC(=S)NC(=O)c3ccccc3F)nc2C)cc1OC`, for which the growth inhibition is 21.1% in experiment [1]; 8.5% in experiment [2]; 37.6% in experiment [3]; 30.1% in experiment [4]; 30.9% in experiment [5]; 22.9% in experiment [6].
For the compound `CC(c1ccccc1)N1OC1(c1ccccc1)c1ccccc1` (stereo not drawn), the growth inhibition is 41.5% in experiment [1]; 50.4% in experiment [2]; 57.8% in experiment [3]; 22.9% in experiment [4]; 30.6% in experiment [5]; 90.1% (active) in experiment [6].
Consider `C[CH2][Sn]([CH2]C)([O]P(=O)(C[Si](C)(C)C)c1ccccc1)[O]P(=O)(C[Si](C)(C)C)c1ccccc1` (stereo not drawn), for which the growth inhibition in experiment [1] was 0%; in experiment [2] it was 8.7%; in experiment [3], 4.2%; in experiment [4] it was 24%; in experiment [5] it was 53.2%; in experiment [6], 17.2%.
As for `CCCOC(=O)/C(C)=C\c1ccccc1`, the growth inhibition was 21% in experiment [1]; 15.9% in experiment [2]; 17.6% in experiment [3]; 15.3% in experiment [4]; -0.6% in experiment [5]; 16.9% in experiment [6].
`CCc1ccc(NC(=O)CCC(=O)O)cc1`: the growth inhibition was -1.15% in experiment [1]; -9.15% in experiment [2]; 4.75% in experiment [3]; -90.5% in experiment [4]; -4.9% in experiment [5]; -16.9% in experiment [6].
`CSc1nc(SC)c2cnn(C3OC(CO)C(O)C3O)c2n1` (stereo not drawn): the growth inhibition in experiment [1] is 12%; in experiment [2] it was -1.1%; in experiment [3], 20.9%; in experiment [4], 3.25%; in experiment [5], 16.4%; in experiment [6], 33.4%.
For the compound `Cc1ccc(C(=O)CC(C#N)c2ccccc2)cc1` (stereo not drawn), the growth inhibition was 25.6% in experiment [1]; 17.4% in experiment [2]; 13.4% in experiment [3]; 18.1% in experiment [4]; 5.55% in experiment [5]; 12.7% in experiment [6].
As for `CC(=O)Nc1cc2cc(NC(=O)C(Cl)(Cl)Cl)ccc2oc1=O`, the growth inhibition is -24.3% in experiment [1]; -17.4% in experiment [2]; -4.65% in experiment [3]; 0.55% in experiment [4]; -11.7% in experiment [5]; -24.6% in experiment [6].
For `CCOC(=O)c1[nH]c(CC(=O)O)c(C(=O)OCC)c1C`, the growth inhibition in experiment [1] was -6.8%; in experiment [2] it was 3%; in experiment [3], 9%; in experiment [4], -44.9%; in experiment [5] it was 3.9%; in experiment [6], 5.1%.
Regarding `CCCCCCCCCCCC(=O)OCC1OC(n2cc(F)c(=O)[nH]c2=O)C(NC(=O)OCc2ccccc2)C(O)C1O` (stereo not drawn), the growth inhibition in experiment [1] is 62.8%; in experiment [2] it was 5.85%; in experiment [3] it was 31.2%; in experiment [4], 18.8%; in experiment [5], 18.1%; in experiment [6] it was 24.8%.
Regarding `OC1OC(CCl)C(Cl)C(O)C1O` (stereo not drawn), the growth inhibition in experiment [1] was 0.55%; in experiment [2], -2.95%; in experiment [3] it was 9.9%; in experiment [4], -11%; in experiment [5], -18.9%; in experiment [6] it was -16.6%.
Turning to `CCCN(CCN(CC)CC)C(=O)N(CC)CC`, the growth inhibition in experiment [1] is -11%; in experiment [2], 14.3%; in experiment [3], 3.2%; in experiment [4] it was -19.1%; in experiment [5], 6.35%; in experiment [6], -17.6%.
Consider `O=c1[nH]c(=S)[nH]c2[nH]c(=S)ncc12`, for which the growth inhibition was -26.8% in experiment [1]; -43.1% in experiment [2]; -31.8% in experiment [3]; 1.9% in experiment [4]; -13.1% in experiment [5]; -15.1% in experiment [6].
Turning to `CC(Sc1ncnc2[nH]ncc12)C(N)=O` (stereo not drawn), the growth inhibition in experiment [1] is -22.5%; in experiment [2], -16.4%; in experiment [3], -18.4%; in experiment [4], -6.6%; in experiment [5], 5%; in experiment [6] it was 0.95%.
Consider `CN(C)CCCN`, for which the growth inhibition in experiment [1] is -11.3%; in experiment [2], -4.4%; in experiment [3], 3%; in experiment [4] it was -30.8%; in experiment [5], 5.7%; in experiment [6], 1.5%.
With `CC(=O)OCC(=O)C1(O)C(C)CC2C3CCC4CC(=O)CCC4(C)C3=CCC21C` (stereo not drawn), the growth inhibition in experiment [1] was 43.1%; in experiment [2], -16.6%; in experiment [3], 0.65%; in experiment [4], -2.95%; in experiment [5], 26.1%; in experiment [6], 23.8%.
On to `Cc1ccc(C(C)C)c(OCC2=NCCN2C)c1`, for which the growth inhibition in experiment [1] was -7.15%; in experiment [2] it was -3.15%; in experiment [3], 3.35%; in experiment [4], 0.4%; in experiment [5] it was -16.1%; in experiment [6], -10.2%.
Take `O=C(COc1ccc2c(=O)cc(-c3ccc(Cl)cc3)oc2c1)N1CCN(c2ccccc2)CC1`: the growth inhibition is 9.15% in experiment [1]; 7.05% in experiment [2]; -8.8% in experiment [3]; 29.1% in experiment [4]; 3.95% in experiment [5]; 10.9% in experiment [6].
Take `O=C(NC1CCCCC1NC(c1ccccc1)(c1ccccc1)c1ccccc1)C(=O)NC1CCCCC1NC(c1ccccc1)(c1ccccc1)c1ccccc1` (stereo not drawn): the growth inhibition in experiment [1] was -33.9%; in experiment [2] it was -22.4%; in experiment [3] it was -13.7%; in experiment [4], 12.1%; in experiment [5], -10.1%; in experiment [6], -2.35%.
With `Cc1ccc(Br)c([N+](=O)[O-])c1`, the growth inhibition in experiment [1] was 5.1%; in experiment [2] it was -4.75%; in experiment [3] it was 2.1%; in experiment [4], 5.85%; in experiment [5], -0.2%; in experiment [6], 1.75%.
Turning to `O=c1ncc2ccccc2[nH]1`, the growth inhibition in experiment [1] was -19.9%; in experiment [2] it was -10.7%; in experiment [3], -9.6%; in experiment [4], -4.3%; in experiment [5], -12.8%; in experiment [6], -23.9%.
In the case of `O=C(O)/C(=C/c1ccccc1)c1ccccc1`, the growth inhibition is -9.3% in experiment [1]; -45% in experiment [2]; -30.3% in experiment [3]; -23.1% in experiment [4]; -33.5% in experiment [5]; 26.8% in experiment [6].
As for `CC(=O)N1CC(=O)N2C(=O)/C(=C/c3ccc(Cl)cc3)N=C12`, the growth inhibition in experiment [1] was 2.3%; in experiment [2], 1.35%; in experiment [3], 11.9%; in experiment [4], 3.35%; in experiment [5], 9.45%; in experiment [6], -42.4%.
On to `CCCCn1c(-c2ccccc2)cs/c1=N\NC(=O)Cn1c(C)nc2ccccc21`, for which the growth inhibition in experiment [1] was -30.8%; in experiment [2], -8.3%; in experiment [3], -8.4%; in experiment [4], 18.9%; in experiment [5], -3.25%; in experiment [6] it was -16.8%.
For `O=C(Cl)c1cc(Cl)cc(Cl)c1Br`, the growth inhibition was 12.9% in experiment [1]; 4.7% in experiment [2]; 34.5% in experiment [3]; 17.6% in experiment [4]; 15.9% in experiment [5]; 25.7% in experiment [6].
